These results are taken from PubChem BioAssay (Tox21).

Unmarked numbers belong to inactive results. Inconclusive results are not listed. Active and inactive are the calls of the source. Unless noted, calls come from the whole dose curve; as a rule, active = well fitted curve in the direction sought with a large enough effect in the repeat runs; inconclusive = weak or mixed curves; inactive = no such curve, though single readings can be large; an effect the other way counts as inactive or inconclusive.

A short description of assay [1]: qHTS assay to identify small molecule antagonists of the constitutive androstane receptor (CAR) signaling pathway - cell viability counter screen (AID 1224837). Note: nearly all actives have a fitted effect of over 45% in size. Note: potency is the fitted concentration of half-maximal effect. In short, it runs like this:
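HepG2 cells stably carrying hCAR and CYP2B6-2.2kb reporter, stimulated with 50 nM CITCO and compounds at 15 concentrations for 23 h at 37 C. Viability measured by CellTiter-Fluor fluorescence.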
(Quantitative high-throughput screening tests each substance at several concentrations.)

Assay [2] deals with Nuclear receptor subfamily 1 group I member 3 (Homo sapiens) (UniProt Q14994). In words: qHTS assay to identify small molecule antagonists of the constitutive androstane receptor (CAR) signaling pathway (AID 1224838). Note: nearly all actives have a fitted effect of over 40% in size. In short, it runs like this:
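HepG2 cells stably carrying hCAR and a CYP2B6-2.2kb luciferase reporter, seeded 4 hrs before compound (15 concentrations). Stimulated with 50 nM CITCO for 24 hr at 37 C. ONE-Glo luminescence read after 30 min at room temperature.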

For assay [3] the target is unchanged. The experiment in a line: qHTS assay to identify small molecule agonists of the constitutive androstane receptor (CAR) signaling pathway (AID 1224839). Note: nearly all actives have a fitted effect of over 15% in size. Note: potency is the fitted concentration of half-maximal effect. The method, boiled down: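 HepG2 cells stably co-transfected with hCAR and a CYP2B6-2.2kb luciferase reporter; compounds at 15 concentrations with 0.75 uM PK11195 present. After 24 hr at 37 C, luciferase read by ONE-Glo luminescence.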

Assay [4] in a line: qHTS assay to identify small molecule antagonists of the estrogen related receptor signaling pathway with the pleiotropic PPARgamma coactivator (PGC) from Tox21 10K library - cell viability counter screen (AID 1224840; active = well fitted cell-killing curve with a large enough effect in the repeat runs, not every such curve was filed as active; note: nearly all actives have a fitted effect of over 40% in size). The method, boiled down: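 PGC/ERR cells (2,000/well) plated 6 h, then compound-treated for 17.5 h at 37 C. Viability measured by CellTiter-Fluor fluorescence after 30 min at 37 C, multiplexed with the pathway assay.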

The nature of assay [5]: qHTS assay to identify small molecule agonists of the hypoxia (HIF-1) signaling pathway - cell viability counter screen (AID 1224844; calls by dose curve; note: nearly all actives have a fitted effect of over 50% in size; note: potency is the fitted concentration of half-maximal effect). In short, it runs like this: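 HRE-bla ME-180 cells, 2,000/well in 0.5% dialyzed FBS medium, treated 17 h at 37C with compounds. Viability read in the same wells as the bla reporter, by CellTiter-Glo luminescence after 30 min at room temperature.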

Assay [6] can be described thus: qHTS assay to identify small molecule agonists of H2AX (AID 1224845; active = well fitted activation curve with a large enough effect in the signal ratio in the repeat runs, not every such curve was filed as active; the % refers to the signal ratio). The method, boiled down: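 Wild-type CHO-K1 cells, plated overnight, exposed 3hr at 37C to 15 concentrations (0.76% DMSO final). Lysed, then HTRF anti-pH2AX (S139) cryptate and anti-H2AX-d2 antibodies, 24 hr room temperature; 665/620 nm emission read.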
A short description of assay [7]: qHTS assay to identify small molecule agonists of the hypoxia (HIF-1) signaling pathway (AID 1224846; active = well fitted activation curve with a large enough effect in the signal ratio in the repeat runs, not every such curve was filed as active; the % refers to the signal ratio). The method, boiled down: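 HRE-bla ME-180 beta-lactamase reporter cells in medium with 0.5% dialyzed FBS, pre-incubated 5 h then exposed to compounds 17 h at 37C, 5% CO2; reporter induction read with CCF4-AM FRET substrate.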
The nature of assay [8]: qHTS RealTime-Glo MT Cell Viability Assay in HepG2 cells - 24 hour (AID 1224867). Note: nearly all actives have a fitted effect of over 50% in size. Note: potency is the fitted concentration of half-maximal effect. In short, it runs like this: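 Tox21 10K library screened in qHTS format on HepG2 cells carrying RealTime-Glo reagents. Compounds were added after a 5 h preincubation, and the luminescent signal from continuous culture was measured repeatedly during 40 h treatment.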
Assay [9] in a line: qHTS RealTime-Glo MT Cell Viability Assay in HEK293 cells - 32 hour (AID 1224868). Note: top concentration of the series differs between compounds; nearly all actives have a fitted effect of over 50% in size. The method, boiled down: (§1)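 Luminescence generated by NanoLuc from substrate produced by living HEK293 cells served as the viability signal. Each value reflects the reading at its stated time point during continuous 40 h compound exposure at 37 C.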
A short description of assay [10]: A CellTox Green Cytotoxicity Assay to monitor cytotoxicity in HEK293 cells - 0 hour (AID 1224869). Note: nearly all actives have a fitted effect of over 50% in size. The method, boiled down: (§2)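 HEK293 cells, 600/well, were preincubated 5 hours and then exposed to compounds at 37 C for up to 40 hours. A cell-impermeant cyanine dye staining dead-cell DNA was read by fluorescence at 0, 8, 16, 24, 32 and 40 h time points.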
Assay [11] is described as follows: qHTS RealTime-Glo MT Cell Viability Assay in HepG2 cells - 40 hour (AID 1224870). Note: nearly all actives have a fitted effect of over 50% in size. In short, it runs like this:
(§3)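 HepG2 cells (600/well) mixed with RealTime-Glo MT reagent, settled 5 h at 37 C/5% CO2 before compound addition. Nonlytic NanoLuc luminescence from viable-cell prosubstrate reduction read repeatedly during 40 h treatment at 37 C.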

Assay [12] is described as follows: A CellTox Green Cytotoxicity Assay to monitor cytotoxicity in HEK293 cells - 40 hour (AID 1224871). Note: nearly all actives have a fitted effect of over 45% in size. Note: potency is the fitted concentration of half-maximal effect. The method, boiled down: as §2
Assay [13] in a line: qHTS RealTime-Glo MT Cell Viability Assay in HEK293 cells - 16 hour (AID 1224872). Note: nearly all actives have a fitted effect of over 50% in size. Note: potency is the fitted concentration of half-maximal effect. The method, boiled down:
as §1

Assay [14] is described as follows: qHTS RealTime-Glo MT Cell Viability Assay in HepG2 cells - 8 hour (AID 1224873). Note: nearly all actives have a fitted effect of over 55% in size. The method, boiled down:
as §3

Assay [15] is described as follows: qHTS assay to identify small molecule agonists of H2AX - cell viability counter screen (AID 1224847; calls by dose curve; note: nearly all actives have a fitted effect of over 30% in size; note: potency is the fitted concentration of half-maximal effect). In short, it runs like this: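 CHO-K1 cells plated overnight at 37C, then exposed 3 h at 37C to compounds at 15 concentrations (0.76% DMSO final). Viability by CellTiter-Glo luminescence after 30 min at room temperature.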
Assay [16] addresses Thyrotropin receptor (Homo sapiens) (UniProt P16473). The experiment in a line: qHTS assay to identify small molecule agonists of the thyroid stimulating hormone receptor (TSHR) signaling pathway (AID 1224843; calls by dose curve; note: nearly all actives have a fitted effect of over 45% in size). In short, it runs like this: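 Steps: seed 800 TSHR-HEK293 cells per well; add test compound and hold 30 min at ambient temperature; dispense cAMP-d2 then anti-cAMP cryptate; incubate 1 h at ambient; measure fluorescence intensity.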

The nature of assay [17]: qHTS assay to identify small molecule antagonists of the estrogen related receptor (ERR) signaling pathway from Tox21 library (AID 1224848). Note: nearly all actives have a fitted effect of over 50% in size. Note: potency is the fitted concentration of half-maximal effect. In short, it runs like this: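 Luminescent reporter read-out (ONE-Glo) from NTP's ERR cell line after 18 h treatment at 37 C with DMSO-dissolved Tox21 compounds; cells pre-plated 6 h beforehand at 2,000 per well.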
A short description of assay [18]: qHTS assay to identify small molecule agonists of the estrogen related receptor (ERR) signaling pathway from Tox21 library (AID 1224849; calls by dose curve; note: nearly all actives have a fitted effect of over 15% in size). As to conditions: ERR reporter cell line, ONE-Glo luciferase, 18 h; at 92.4 µM (top of the series) unless noted. The method, boiled down: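 ERR reporter cells (NTP line) pre-incubated 6 hours at 37 C, then exposed to compounds for 18 hours at 37 C. ONE-Glo luciferase luminescence was read after 30 minutes at room temperature.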
% is set by controls: 0 for no effect and ±100 for the full control effect.

Sequence of Nuclear receptor subfamily 1 group I member 3 (Homo sapiens) (Q14994 whole entry, looked up): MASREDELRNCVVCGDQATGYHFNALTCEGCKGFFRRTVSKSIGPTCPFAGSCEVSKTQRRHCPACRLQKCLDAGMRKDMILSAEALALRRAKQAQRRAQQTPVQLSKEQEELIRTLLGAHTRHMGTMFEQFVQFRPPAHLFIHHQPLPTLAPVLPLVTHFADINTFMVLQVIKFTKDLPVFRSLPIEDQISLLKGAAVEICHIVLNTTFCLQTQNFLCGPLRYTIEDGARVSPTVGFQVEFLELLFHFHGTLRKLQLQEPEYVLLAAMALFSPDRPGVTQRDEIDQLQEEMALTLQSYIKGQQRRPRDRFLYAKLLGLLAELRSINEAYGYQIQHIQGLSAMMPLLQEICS
Sequence of Thyrotropin receptor (Homo sapiens) (P16473 whole entry, looked up): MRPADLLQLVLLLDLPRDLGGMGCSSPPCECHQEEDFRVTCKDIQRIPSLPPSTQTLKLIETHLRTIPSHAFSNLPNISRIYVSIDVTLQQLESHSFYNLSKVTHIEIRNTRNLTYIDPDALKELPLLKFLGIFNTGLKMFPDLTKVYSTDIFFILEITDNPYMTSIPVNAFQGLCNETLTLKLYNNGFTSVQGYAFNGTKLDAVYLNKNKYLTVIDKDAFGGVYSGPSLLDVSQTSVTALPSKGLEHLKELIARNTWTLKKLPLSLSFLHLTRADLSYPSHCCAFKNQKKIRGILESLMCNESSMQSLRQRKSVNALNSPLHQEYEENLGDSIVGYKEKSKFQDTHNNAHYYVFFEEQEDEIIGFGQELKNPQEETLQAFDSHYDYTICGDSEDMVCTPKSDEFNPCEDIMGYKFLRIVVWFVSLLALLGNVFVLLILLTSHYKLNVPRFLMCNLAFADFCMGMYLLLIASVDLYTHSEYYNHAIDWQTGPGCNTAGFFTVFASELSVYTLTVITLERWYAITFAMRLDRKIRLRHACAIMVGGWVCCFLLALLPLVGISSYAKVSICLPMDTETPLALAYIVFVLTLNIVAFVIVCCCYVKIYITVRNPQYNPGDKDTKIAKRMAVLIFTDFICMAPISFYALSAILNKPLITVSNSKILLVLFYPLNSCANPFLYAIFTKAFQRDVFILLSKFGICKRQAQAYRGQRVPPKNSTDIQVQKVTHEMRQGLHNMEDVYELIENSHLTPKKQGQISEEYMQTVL

As for `O=C1OC(=O)c2cc(-c3ccc4c(c3)C(=O)OC4=O)ccc21`, the Potency result in assay [1], in assay [2], in assay [3], in assay [4], in assay [5] and in assay [6] was “inactive” in each case. The Potency entry in assay [7], in [8], in assay [9], in [10], in assay [11] and in assay [12] was “inactive” in each case. Besides, the Potency entry in assay [13] and in assay [14] was “inactive” in each case.
Consider `NCc1cccc(C2CCN(C(=O)c3ccc(C#Cc4ccccc4F)o3)CC2)c1`, for which the Potency was 68.6 µM (active) in [1]; 54.9 µM (active) in assay [5]; 56.6 µM (active) in assay [15]; 54.9 µM (active) in assay [8]; 54.9 µM (active) in [12]; 49 µM (active) in assay [13]. Further, the Potency entry in assay [3] and in assay [10] was “inactive” each time.
As to `O=C(c1ccccc1)c1ccc(Cl)cc1`, the Potency entry in assay [1], in assay [2], in assay [4], in assay [16], in assay [5] and in [7] was “inactive” throughout. Besides, the Potency result in assay [15], in assay [8], in assay [9], in [10], in assay [11] and in [12] was “inactive” in each case. In addition, the Potency entry in assay [13] and in assay [14] was “inactive” in each case.
Regarding `COc1ccc(OC)c(N=Nc2c(O)ccc3ccccc23)c1`, the Potency in assay [1] was 24.3 µM (active); in assay [3], 12.2 µM (active); in assay [5], 38.9 µM (active); in [15], 40.1 µM (active). Moreover, the Potency result in assay [2], in assay [16], in assay [6], in assay [17], in assay [8] and in assay [10] was “inactive” each time. Moreover, the Potency entry in assay [11] and in [12] was “inactive” each time. In addition, the activity change, positive = activation in assay [18] was -14.1%.
Turning to `CCOC(=O)C1=NN(c2ccc(Cl)cc2Cl)C(C)(C(=O)OCC)C1` (stereo not given), the Potency entry in assay [1], in [4], in assay [5], in [6], in [7] and in assay [8] was “inactive” throughout. Moreover, the Potency entry in assay [10] and in assay [11] was “inactive” each time. The Potency in assay [17] was 48.6 µM (active). The activity change, positive = activation in assay [18] was -36.6%.
`Cn1c(=O)[nH]c2ncn(C)c2c1=O`: the Potency result in assay [1], in [4], in [16], in [5], in assay [6] and in assay [15] was “inactive” each time. Besides, the Potency result in assay [8], in assay [9], in assay [10], in [11], in assay [13] and in assay [14] was “inactive” each time.
Take `NC(=O)C1CO1` (stereo not given): the Potency entry in assay [1], in [4], in assay [16], in assay [5], in [6] and in assay [7] was “inactive” each time. The Potency entry in assay [15], in assay [8], in [9], in assay [10], in assay [11] and in [12] was “inactive” in each case. Besides, the Potency entry in assay [13] and in assay [14] was “inactive” each time.
In the case of `C/C=C/C(=O)OCC(C)C`, the Potency result in assay [1], in assay [4], in assay [16], in [5], in assay [6] and in assay [7] was “inactive” throughout. The Potency entry in assay [15], in assay [8], in [9], in assay [10], in assay [11] and in assay [12] was “inactive” throughout. Also, the Potency result in [13] and in [14] was “inactive” each time.
Regarding `CCOc1ccc([N+](=O)[O-])cc1`, the Potency entry in [1], in [4], in assay [5], in assay [6], in [7] and in assay [15] was “inactive” each time. Also, the Potency result in [8], in assay [10], in assay [11] and in assay [14] was “inactive” in each case. The Potency in [12] is 44.3 µM (active).
